test system: T1, ADCK3; conditions: concentration: 1 μM, replicates: in singlicate; n = 1
T1 construct: gene CABC1
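Also: KINOMEscan kinase panel screen.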

SMILES | %Inh [%]
Nc1n[nH]c2ncc(-c3ccccc3)cc12 [SB-517081] | 7
COc1cc(Nc2nccc(N3CCC(NC(=O)C4COc5ccccc5O4)C3)n2)cc(OC)c1OC (stereo not drawn) [GSK1379761] | 10
COc1cc2ncn(-c3cc(OCCCc4ccccc4)c(C(N)=O)s3)c2cc1OC [GSK205189] | 24
CCC(=O)c1c(-c2ccccc2)c2cc(Cl)ccc2c(=O)n1Cc1cc(C(=O)NC2CC2)n(C)n1 | 0
C[C@@H]1CC[C@H](C(=O)NC2CCCCC2)CN1c1cc(-c2ccc3c(N)n[nH]c3c2)nc(N)n1 [GSK2291363] | 22
CCc1ccc(-c2ccc3c(c2)-c2nn(C)cc2S(=O)(=O)N3C)cc1 | 0
Cc1nnc(-c2ccc(C)c(-c3ccc(C(=O)O)cc3)c2)o1 [GW608005] | 0
COc1cc(OC)cc(-c2cc3cnc(N)nc3nc2NC(=O)NC(C)(C)C)c1 | 0
COC(=O)c1c(-c2ccccc2)c2cc(Br)ccc2c(=O)n1Cc1ccc(S(C)(=O)=O)cc1 | 12
Cl.NS(=O)(=O)c1cccc(Nc2cc(-c3ccc(F)cc3)n[nH]2)c1 [GW824645] | 0
CCC(=O)c1c(-c2ccccc2)c2cc(Cl)ccc2c(=O)n1Cc1cc(S(C)(=O)=O)n(CC(N)=O)n1 | 29
COc1cc2nccc(Nc3ccc(OCc4ccc(NC(C)=O)cc4)cc3)c2cc1OC.Cl [GW440135] | 15
COc1cccc(C2=C(Nc3cccc(C(=O)O)c3)C(=O)NC2=O)c1 [SB-390770] | 0
CN1C(=O)C(Nc2cc(Cl)c(O)c(Cl)c2)=C(c2ccc(Cl)cc2)C1=O [SB-404321] | 3
O=C(Nc1n[nH]c2cc(-c3ccccc3F)ccc12)C1CC1 [SB-733371] | 0
COc1cc2nccc(Nc3cccc(Oc4ccccc4)c3)c2cc1OC.Cl [GW284543] | 32
COc1cc2ncn(-c3cc(OCc4ccncc4)c(C(N)=O)s3)c2cc1OC [GSK336313] | 0
Cc1ccc(Oc2ccc(Nc3ncnc4cc[nH]c34)cc2C)cn1 | 16

SMILES | %Inh [%]
COc1ccc(-n2cnc3c(N)ncnc32)cc1 [SKF-97236] | 0
O=C(NCCNc1ccnc(Nc2ccc(F)cc2)n1)Nc1ccc2c(c1)OCO2 [GSK1379882] | 9
COc1ccc(-c2cc3c(C)nc(N)nc3n([C@H]3CC[C@H](O)CC3)c2=O)cn1 | 0
O=C(Nc1ccc2c(c1)OCO2)NC1CCN(c2ccnc(NCc3ccc(F)cc3)n2)CC1 [GSK1379859] | 0
O=c1cc(N2CCOCC2)nc2n(Cc3ccc(F)c(Cl)c3)ccn12 [GSK2297099] | 0
CCC(=O)c1c(-c2ccccc2)c2cc(Cl)ccc2c(=O)n1Cc1ccc(C(=O)O)cc1 | 0
CCS(=O)c1ccc(-c2coc3ccc(-c4nnc(C)o4)cc23)cc1 (stereo not drawn) | 5
CC(C)(C)c1ccc(C(=O)Nc2cn3cc(-c4ccccc4)ccc3n2)cc1 | 25
Nc1nc(N)c2nc(-c3ccccc3)[nH]c2n1 [SKF-12778] | 0
Cc1nc(N(C)[C@H]2CN(C(=O)CC#N)CC[C@H]2C)c2cc[nH]c2n1 | 0
CCC(=O)c1c(-c2ccccc2)c2cc(Cl)ccc2c(=O)n1Cc1cc(S(C)(=O)=O)n(CCC(C)(C)O)n1 | 27
CCn1c(-c2nonc2N)nc2ccccc21 [SB-693162/GW549034] | 4
CCn1c(-c2ccoc2)nc2cnccc21 [SB-733887] | 10
Cc1cccc(-c2cc(-c3c[nH]nc3-c3ccccn3)ccn2)c1 [GW679395] | 3
Nc1ncnc2c1ncn2-c1cccc(F)c1 [SKF-97560] | 21
CN1C(=O)C(Nc2ccccc2)=C(c2ccccc2)C1=O [SB-300079] | 0
OCCCNc1nccc(-c2c(-c3cccc(C(F)(F)F)c3)nn3cc(C(F)(F)F)ccc23)n1 [GW630813] | 68
COc1ccc(-c2cc3c(C)nc(N)nc3n([C@H]3CC[C@H](OCCO)CC3)c2=O)cn1 | 0

test system: ADCK4; conditions: concentration: 1 μM, replicates: in singlicate; n = 1

SMILES | %Inh [%]
Nc1n[nH]c2ncc(-c3ccccc3)cc12 [SB-517081] | 19
COc1cc(Nc2nccc(N3CCC(NC(=O)C4COc5ccccc5O4)C3)n2)cc(OC)c1OC (stereo not drawn) [GSK1379761] | 65
COc1cc2ncn(-c3cc(OCCCc4ccccc4)c(C(N)=O)s3)c2cc1OC [GSK205189] | 3
CCC(=O)c1c(-c2ccccc2)c2cc(Cl)ccc2c(=O)n1Cc1cc(C(=O)NC2CC2)n(C)n1 | 10
C[C@@H]1CC[C@H](C(=O)NC2CCCCC2)CN1c1cc(-c2ccc3c(N)n[nH]c3c2)nc(N)n1 [GSK2291363] | 49
CCc1ccc(-c2ccc3c(c2)-c2nn(C)cc2S(=O)(=O)N3C)cc1 | 0
Cc1nnc(-c2ccc(C)c(-c3ccc(C(=O)O)cc3)c2)o1 [GW608005] | 0
COc1cc(OC)cc(-c2cc3cnc(N)nc3nc2NC(=O)NC(C)(C)C)c1 | 0
COC(=O)c1c(-c2ccccc2)c2cc(Br)ccc2c(=O)n1Cc1ccc(S(C)(=O)=O)cc1 | 8
Cl.NS(=O)(=O)c1cccc(Nc2cc(-c3ccc(F)cc3)n[nH]2)c1 [GW824645] | 0
CCC(=O)c1c(-c2ccccc2)c2cc(Cl)ccc2c(=O)n1Cc1cc(S(C)(=O)=O)n(CC(N)=O)n1 | 0
COc1cc2nccc(Nc3ccc(OCc4ccc(NC(C)=O)cc4)cc3)c2cc1OC.Cl [GW440135] | 23
COc1cccc(C2=C(Nc3cccc(C(=O)O)c3)C(=O)NC2=O)c1 [SB-390770] | 8
CN1C(=O)C(Nc2cc(Cl)c(O)c(Cl)c2)=C(c2ccc(Cl)cc2)C1=O [SB-404321] | 16
O=C(Nc1n[nH]c2cc(-c3ccccc3F)ccc12)C1CC1 [SB-733371] | 0
COc1cc2nccc(Nc3cccc(Oc4ccccc4)c3)c2cc1OC.Cl [GW284543] | 22
COc1cc2ncn(-c3cc(OCc4ccncc4)c(C(N)=O)s3)c2cc1OC [GSK336313] | 20
Cc1ccc(Oc2ccc(Nc3ncnc4cc[nH]c34)cc2C)cn1 | 0

SMILES | %Inh [%]
COc1ccc(-n2cnc3c(N)ncnc32)cc1 [SKF-97236] | 0
O=C(NCCNc1ccnc(Nc2ccc(F)cc2)n1)Nc1ccc2c(c1)OCO2 [GSK1379882] | 23
COc1ccc(-c2cc3c(C)nc(N)nc3n([C@H]3CC[C@H](O)CC3)c2=O)cn1 | 0
O=C(Nc1ccc2c(c1)OCO2)NC1CCN(c2ccnc(NCc3ccc(F)cc3)n2)CC1 [GSK1379859] | 30
O=c1cc(N2CCOCC2)nc2n(Cc3ccc(F)c(Cl)c3)ccn12 [GSK2297099] | 11
CCC(=O)c1c(-c2ccccc2)c2cc(Cl)ccc2c(=O)n1Cc1ccc(C(=O)O)cc1 | 0
CCS(=O)c1ccc(-c2coc3ccc(-c4nnc(C)o4)cc23)cc1 (stereo not drawn) | 0
CC(C)(C)c1ccc(C(=O)Nc2cn3cc(-c4ccccc4)ccc3n2)cc1 | 0
Nc1nc(N)c2nc(-c3ccccc3)[nH]c2n1 [SKF-12778] | 22
Cc1nc(N(C)[C@H]2CN(C(=O)CC#N)CC[C@H]2C)c2cc[nH]c2n1 | 0
CCC(=O)c1c(-c2ccccc2)c2cc(Cl)ccc2c(=O)n1Cc1cc(S(C)(=O)=O)n(CCC(C)(C)O)n1 | 1
CCn1c(-c2nonc2N)nc2ccccc21 [SB-693162/GW549034] | 0
CCn1c(-c2ccoc2)nc2cnccc21 [SB-733887] | 20
Cc1cccc(-c2cc(-c3c[nH]nc3-c3ccccn3)ccn2)c1 [GW679395] | 22
Nc1ncnc2c1ncn2-c1cccc(F)c1 [SKF-97560] | 0
CN1C(=O)C(Nc2ccccc2)=C(c2ccccc2)C1=O [SB-300079] | 25
OCCCNc1nccc(-c2c(-c3cccc(C(F)(F)F)c3)nn3cc(C(F)(F)F)ccc23)n1 [GW630813] | 43
COc1ccc(-c2cc3c(C)nc(N)nc3n([C@H]3CC[C@H](OCCO)CC3)c2=O)cn1 | 0

Source: PMC5540273 (PLoS ONE, 2017)
